Results reported in PubChem BioAssay (Tox21).
Records with an inconclusive call do not appear. A call without a number means that no potency is given here. Active and inactive are the calls of the source. Calls come from the whole dose curve.

Target: 5-hydroxytryptamine receptor 2A (Homo sapiens) (UniProt P28223)
Test: 5-hydroxytryptamine receptor 2A (HTR2A) small molecule antagonists, cell-based qHTS assay (AID 1963586); note: nearly all actives have a fitted effect of over 45% in size
Details: HTR2A-CHO cells, DOI-induced calcium flux, fluorescence; series mostly up to 61.5 µM
Source text: National Center for Advancing Translational Sciences [NCATS]
Division of Preclinical Innovation [DPI]
U.S. Environmental Protection Agency [EPA]
National Institutes of Environmental Health Sciences [NIEHS]
National Toxicology Program [NTP]
U.S. Food and Drug Administration [FDA]
The HTR2A receptor is a subtype of the 5-HT2 receptor that belongs to the serotonin receptor family and is a G protein-coupled receptor (GPCR). The HTR2A-CHO cell line stably expressing human 5-hydroxytryptamine receptor 2A (HTR2A) can be used for screening antagonists of interactions between 5-HT2 and its ligands. The HTR2A-CHO calcium flux assay is a homogeneous fluorescence-based assay for detecting the intracellular calcium level using FDSS kinetic plate reader system.
Tox21 Assay Protocol Summary:
HTR2A-CHO cells were dispensed at 2000 cells/3uL/well in 1536-well black-clear bottom plates using a Multidrop Dispenser. After the assay plates were incubated at a 37 C/5% CO2 incubator for 18 h, 3 uL of Dye Loading Buffer was transferred to the assay plate by a Flying Reagent Dispenser. The assay plates were incubated at 37 C for 1h. For antagonist mode, 23 nL of compounds dissolved in DMSO, positive controls or DMSO only was transferred to the assay plate by a pin tool. After 5 min incubation at room temperature, 1.5 uL of 4-Iodo-2,5-dimethoxy-alpha-methylbenzeneethanamine hydrochloride (DOI) at 4nM was added to each well. The fluorescence intensity in the plates was measured using FDSS 7000EX kinetic plate reader for 3 min at 1 sec intervals.
Potency is the fitted concentration of half-maximal effect.

Chain of 5-hydroxytryptamine receptor 2A (Homo sapiens) (P28223 whole entry, looked up): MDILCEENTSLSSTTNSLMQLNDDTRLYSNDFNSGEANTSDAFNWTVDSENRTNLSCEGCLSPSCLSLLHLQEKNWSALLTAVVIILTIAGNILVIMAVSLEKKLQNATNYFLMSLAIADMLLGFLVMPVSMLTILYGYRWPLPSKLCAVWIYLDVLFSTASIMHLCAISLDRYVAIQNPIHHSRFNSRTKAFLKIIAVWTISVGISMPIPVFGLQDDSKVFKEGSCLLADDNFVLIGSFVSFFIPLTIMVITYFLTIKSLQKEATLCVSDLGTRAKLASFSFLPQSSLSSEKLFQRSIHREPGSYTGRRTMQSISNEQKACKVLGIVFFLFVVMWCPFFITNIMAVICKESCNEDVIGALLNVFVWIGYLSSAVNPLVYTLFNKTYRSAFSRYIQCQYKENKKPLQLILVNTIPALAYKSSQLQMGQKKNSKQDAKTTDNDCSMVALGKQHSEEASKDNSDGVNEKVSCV

| SMILES | Potency | activity, negative = inhibition |
| --- | --- | --- |
| C[C@H](NC(CCc1ccccc1)C(=O)O)C(=O)N1CCC[C@H]1C(=O)O (stereo not given in full) | inactive | – |
| CC(=O)Nc1ccc(OCCOCCOc2ccc(NC(C)=O)cc2)cc1 | inactive | – |
| C=C(C)c1cccc(C(=C)C)c1 | inactive | – |
| Nc1cccc(O)c1 | inactive | – |
| CCC(CC)CO | inactive | – |
| OC[C@H]1O[C@@H](n2cnc3c(=S)nc[nH]c32)[C@H](O)[C@@H]1O | inactive | – |
| c1cc[c]([Bi]([c]2ccccc2)[c]2ccccc2)cc1 | inactive | – |
| O=[N+]([O-])c1nccn1CO[C@@H](CO)[C@H](O)CO | inactive | – |
| Cc1nc(-c2ccccn2)ncc1C(=O)Nn1cc(C)c2cc(F)ccc21 | inactive | – |
| O=C(Nc1ccccc1)c1cc(Cl)ccc1O | inactive | – |
| CC(=O)c1ccc(OCC(=O)N2CCCCC2)cc1 | inactive | – |
| Cc1nc2ccccc2c(=O)o1 | inactive | – |
| CCCc1ccc(OC)cc1 | inactive | – |
| Cc1onc(-c2c(Cl)cccc2Cl)c1C(=O)N[C@@H]1C(=O)N2[C@@H]1SC(C)(C)[C@@H]2C(=O)O | inactive | – |
| CC(=O)c1ccc2c(c1)N(CCCN(C)C)c1ccccc1S2 | 0.0259 µM (active) | – |
| CCCOC(=O)CCCCC(=O)OCCC | inactive | – |
| Cc1c(C)n(Cc2ccccc2)c2ccc(C(=O)OCCN(C)C)cc12 | 16.3 µM (active) | – |
| O=C(Nc1ccc2c(c1)Cc1ccccc1-2)C(F)(F)F | inactive | – |
| O=C(c1ccccc1)c1ccc(O)cc1 | inactive | – |
| c1ccccc1 | inactive | – |

| SMILES | Potency | activity, negative = inhibition |
| --- | --- | --- |
| O=C(O)Cc1cc(I)c(Oc2ccc(O)c(I)c2)c(I)c1 | inactive | – |
| CC(=O)NCCCS(=O)(=O)O | inactive | – |
| CC(C)c1ccc2ncccc2c1 | inactive | – |
| CCOC(=O)CC(C)C | inactive | – |
| CCCCC=O | inactive | – |
| NC(N)=NCCC[C@H](N)C(=O)O | – | 19.6% [at 5.62 µM] (inactive) |
| COC(=O)NCCC[Si](OC)(OC)OC | inactive | – |
| COc1ccc2cc1Oc1ccc(cc1)C[C@H]1c3c(cc4c(c3Oc3cc5c(cc3OC)CCN(C)[C@@H]5C2)OCO4)CCN1C | inactive | – |
| Nc1ccc(F)cc1F | inactive | – |
| CN(C)[C@@H]1C(=O)C(C(N)=O)=C(O)[C@@]2(O)C(=O)C3=C(O)c4c(O)ccc(Cl)c4[C@@H](O)[C@H]3C[C@@H]12 | inactive | – |
| N[C@@H]1CONC1=O | inactive | – |
| FB(F)F | inactive | – |
| Cc1ccc(N)cc1O | inactive | – |
| CC(C)COC(=O)C(C)C | inactive | – |
| Oc1ccc(Cc2ccccc2)cc1 | inactive | – |
| CCCCCCCC/C=C\CCCCCCCC(=O)NCc1ccc(O)c(OC)c1 | inactive | – |
| O=C(O)[C@@H]1CSCN1 | inactive | – |
| CCCCC/C(=C\c1ccccc1)CO | inactive | – |
| COC(=O)/C=C/C(C)=C\C=C\C(C)=C\C=C\C=C(C)\C=C\C=C(C)\C=C\C(=O)O | inactive | – |
| O=Cc1ccccc1S(=O)(=O)O | inactive | – |
